Results filed as inconclusive are left out. Where a call stands in place of a potency, no number is given. A number with no mark means an inactive call. Calls of active or inactive are those of the source. Calls follow the shape of the dose curve; as a rule, active = well fitted cell-killing curve with a large enough effect; inconclusive = small, poorly fitted or top-dose-only effect, or effect the other way; inactive = flat fitted curve, though single readings scatter.
How the values were obtained:
Test in all cases: Primary qHTS to identify gynecologic anti-cancer compounds using libraries of approved drugs and bioactive compounds (AID 1345084); also: nearly all actives have a fitted effect of over 55% in size
C33A = conditions: Gynecologic cancer cell panel viability, ATPlite luminescence, 48 h; series mostly up to 57.5 µM
Method in brief: (§1)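 Five-concentration response, 48 h; readout is ATP-driven luciferase luminescence.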

CAOV3 = conditions: Gynecologic cancer cell panel viability, ATPlite luminescence, 48 h; series mostly up to 57.5 µM
Method in brief: as §1

CASKI = conditions: Gynecologic cancer cell panel viability, ATPlite luminescence, 48 h; series mostly up to 57.5 µM
Method in brief: as §1

Es-2 = conditions: Gynecologic cancer cell panel viability, ATPlite luminescence, 48 h; series mostly up to 57.5 µM
Method in brief: as §1

HeLa = conditions: Gynecologic cancer cell panel viability, ATPlite luminescence, 48 h; series mostly up to 57.5 µM
Method in brief: as §1

Hek293T = conditions: Gynecologic cancer cell panel viability, ATPlite luminescence, 48 h, control line for the selectivity index; series mostly up to 57.5 µM
Method in brief: as §1

OV90 = conditions: Gynecologic cancer cell panel viability, ATPlite luminescence, 48 h; series mostly up to 57.5 µM
Method in brief: as §1

PA-1 = conditions: Gynecologic cancer cell panel viability, ATPlite luminescence, 48 h; series mostly up to 57.5 µM
Method in brief: as §1

Tov112D = conditions: Gynecologic cancer cell panel viability, ATPlite luminescence, 48 h; series mostly up to 57.5 µM
Method in brief: as §1

Tov-21-G = conditions: Gynecologic cancer cell panel viability, ATPlite luminescence, 48 h; series mostly up to 57.5 µM
Method in brief: as §1

JEG-3 = conditions: Gynecologic cancer cell panel viability, ATPlite luminescence, 48 h; series mostly up to 57.5 µM
Method in brief: as §1

SKOV3 = conditions: Gynecologic cancer cell panel viability, ATPlite luminescence, 48 h; series mostly up to 57.5 µM
Method in brief: as §1
Potency is read from the fitted curve at half-maximal effect.

With `COc1cc(O)cc(/C=C/c2ccc(O[C@@H]3O[C@H](CO)[C@@H](O)[C@H](O)[C@H]3O)cc2)c1` the Potency (C33A) was “inactive”, the Potency (CAOV3) was “inactive” and the Potency (CASKI) was “inactive”. For the same molecule, the Potency (Es-2) was “inactive”, the Potency (HeLa) was “inactive” and the Potency (Hek293T) was “inactive”. For the same molecule, the Potency (OV90) was “inactive”, the Potency (PA-1) was “inactive” and the Potency (Tov112D) was “inactive”.

`CC(C)NCC(C(=O)N1CCN(c2ncnc3c2C(C)CC3O)CC1)c1ccc(Cl)cc1` (stereo unspecified) was tested, and the Potency (C33A) was 3.98 µM (active), the Potency (CAOV3) was “inactive” and the Potency (CASKI) was “inactive”. The Potency (Es-2) was “inactive”, the Potency (HeLa) was “inactive” and the Potency (PA-1) was “inactive”. For the same molecule, the Potency (Tov-21-G) was 0.794 µM (active) and the Potency (Tov112D) was “inactive”.

With `COc1cc(Nc2nc3c(s2)CCCC3c2ccc(F)cc2)ccc1-n1cnc(C)c1` (stereo unspecified) the Potency (C33A) was “inactive”, the Potency (CAOV3) was “inactive” and the Potency (CASKI) was “inactive”. The Potency (Es-2) was “inactive”, the Potency (HeLa) was “inactive” and the Potency (Hek293T) was “inactive”. For the same molecule, the Potency (JEG-3) was “inactive”, the Potency (PA-1) was “inactive” and the Potency (Tov-21-G) was “inactive”. The Potency (Tov112D) was “inactive”.

In the case of `CC1CC2OC3(OC2C(C)(C)O)C1C1(C)CCC24CC25CCC(O[C@@H]2OC[C@@H](O)[C@H](O)[C@H]2O)C(C)(C)C5CC=C4C1(C)C3O` (stereo partly specified), the Potency (C33A) is reported as “inactive”, the Potency (CAOV3) is reported as “inactive” and the Potency (CASKI) is reported as “inactive”. The Potency (Es-2) was “inactive”, the Potency (HeLa) was “inactive” and the Potency (Hek293T) was “inactive”. For the same molecule, the Potency (OV90) was “inactive”, the Potency (PA-1) was “inactive” and the Potency (SKOV3) was “inactive”. For the same molecule, the Potency (Tov-21-G) was “inactive” and the Potency (Tov112D) was “inactive”.

For `CO[C@H]1C[C@@H]2CC[C@@H](C)[C@@](O)(O2)C(=O)C(=O)N2CCCC[C@H]2C(=O)O[C@H]([C@H](C)C[C@@H]2CC[C@H](n3cnnn3)[C@H](OC)C2)CC(=O)[C@H](C)/C=C(\C)[C@@H](O)[C@@H](OC)C(=O)[C@H](C)C[C@H](C)/C=C/C=C/C=C/1C`, the Potency (C33A) was “inactive”, the Potency (CAOV3) was “inactive” and the Potency (CASKI) was “inactive”. The Potency (Es-2) was “inactive”, the Potency (HeLa) was “inactive” and the Potency (JEG-3) was “inactive”. The Potency (OV90) was “inactive”, the Potency (PA-1) was “inactive” and the Potency (SKOV3) was “inactive”. For the same molecule, the Potency (Tov112D) was “inactive”.

With `NC1(C(=O)NC(CCO)c2ccc(Cl)cc2)CCN(c2ncnc3[nH]ccc23)CC1` (stereo unspecified) the Potency (C33A) was 2.24 µM (active), the Potency (CAOV3) was “inactive” and the Potency (CASKI) was “inactive”. The Potency (Es-2) was “inactive”, the Potency (HeLa) was “inactive” and the Potency (JEG-3) was “inactive”. The Potency (PA-1) was “inactive”, the Potency (Tov-21-G) was 1.26 µM (active) and the Potency (Tov112D) was “inactive”.

`COc1cc(O)cc(C)c1C(=O)O[C@H]1[C@@H](OC(C)=O)[C@H](n2ccc(=O)[nH]c2=O)O[C@@H]1CO` was tested, and the Potency (C33A) was “inactive”, the Potency (CAOV3) was “inactive” and the Potency (CASKI) was “inactive”. For the same molecule, the Potency (Es-2) was “inactive”, the Potency (HeLa) was “inactive” and the Potency (JEG-3) was “inactive”. For the same molecule, the Potency (OV90) was “inactive”, the Potency (PA-1) was “inactive” and the Potency (SKOV3) was “inactive”. The Potency (Tov-21-G) was “inactive” and the Potency (Tov112D) was “inactive”.

`O=C(O)c1ccc(CN2CCC(CN[C@@H]3C[C@H]3c3ccccc3)CC2)cc1` was tested, and the Potency (C33A) was “inactive”, the Potency (CAOV3) was “inactive” and the Potency (CASKI) was “inactive”. The Potency (Es-2) was “inactive”, the Potency (HeLa) was “inactive” and the Potency (Hek293T) was “inactive”. The Potency (OV90) was “inactive”, the Potency (PA-1) was “inactive” and the Potency (Tov-21-G) was “inactive”. The Potency (Tov112D) was “inactive”.

`Nc1ccccc1N` was tested, and the Potency (C33A) was 10 µM (active), the Potency (CAOV3) was 5.62 µM (active) and the Potency (CASKI) was 7.94 µM (active). For the same molecule, the Potency (Es-2) was 11.2 µM (active), the Potency (HeLa) was 12.6 µM (active) and the Potency (Hek293T) was 7.94 µM (active). For the same molecule, the Potency (OV90) was 10 µM (active), the Potency (PA-1) was 14.1 µM (active) and the Potency (SKOV3) was 12.6 µM (active). For the same molecule, the Potency (Tov-21-G) was 12.6 µM (active).

`O=C1CCC=CC1(O)C(=O)OCc1ccccc1O[C@@H]1O[C@H](CO)[C@@H](O)[C@H](O)[C@H]1O` (stereo partly specified) was tested, and the Potency (C33A) was “inactive”, the Potency (CAOV3) was “inactive” and the Potency (CASKI) was “inactive”. The Potency (Es-2) was “inactive”, the Potency (HeLa) was “inactive” and the Potency (Hek293T) was “inactive”. The Potency (OV90) was “inactive”, the Potency (SKOV3) was “inactive” and the Potency (Tov-21-G) was “inactive”. For the same molecule, the Potency (Tov112D) was “inactive”.

For `CS(=O)(=O)c1ccc(-c2nnc(/C=C/c3nnc(-c4ccc(C#N)cc4)o3)n2-c2ccccc2Cl)nc1`, the Potency (C33A) was “inactive”, the Potency (CAOV3) was “inactive” and the Potency (CASKI) was “inactive”. The Potency (Es-2) was “inactive”, the Potency (HeLa) was “inactive” and the Potency (JEG-3) was “inactive”. For the same molecule, the Potency (OV90) was “inactive”, the Potency (PA-1) was “inactive” and the Potency (SKOV3) was “inactive”. For the same molecule, the Potency (Tov-21-G) was “inactive” and the Potency (Tov112D) was “inactive”.

With `CCOCc1cc(OC)c(-c2ccc(C[C@H](NC(=O)c3c(F)cccc3F)C(=O)O)cc2)c(OC)c1` the Potency (C33A) was “inactive”, the Potency (CAOV3) was “inactive” and the Potency (CASKI) was “inactive”. The Potency (Es-2) was “inactive”, the Potency (HeLa) was “inactive” and the Potency (JEG-3) was “inactive”. The Potency (OV90) was “inactive”, the Potency (PA-1) was “inactive” and the Potency (SKOV3) was “inactive”. For the same molecule, the Potency (Tov-21-G) was “inactive”.

With `CCC(CC)C(=O)Nc1sc2c(c1C#N)CCC(C(C)(C)CC)C2` (stereo unspecified) the Potency (C33A) was “inactive”, the Potency (CAOV3) was “inactive” and the Potency (CASKI) was “inactive”. The Potency (Es-2) was “inactive”, the Potency (HeLa) was “inactive” and the Potency (JEG-3) was “inactive”. The Potency (OV90) was “inactive”, the Potency (PA-1) was “inactive” and the Potency (Tov-21-G) was “inactive”. The Potency (Tov112D) was “inactive”.

For `CN[C@H](CC(C)C)C(=O)N[C@H]1C(=O)N[C@@H](CC(N)=O)C(=O)N[C@H]2C(=O)N[C@H]3C(=O)N[C@H](C(=O)N[C@H](C(=O)O)c4cc(O)cc(O)c4-c4cc3ccc4O)[C@H](O[C@H]3C[C@](C)(N)[C@@H](O)[C@H](C)O3)c3ccc(c(Cl)c3)Oc3cc2cc(c3O[C@@H]2O[C@H](CO)[C@@H](O)[C@H](O)[C@H]2O[C@H]2C[C@](C)(NCc3ccc(-c4ccc(Cl)cc4)cc3)[C@@H](O)[C@H](C)O2)Oc2ccc(cc2Cl)[C@H]1O`, the Potency (C33A) was “inactive”, the Potency (CAOV3) was “inactive” and the Potency (CASKI) was “inactive”. For the same molecule, the Potency (Es-2) was “inactive”, the Potency (HeLa) was “inactive” and the Potency (Hek293T) was “inactive”. For the same molecule, the Potency (JEG-3) was “inactive”, the Potency (PA-1) was “inactive” and the Potency (SKOV3) was “inactive”. The Potency (Tov-21-G) was “inactive” and the Potency (Tov112D) was “inactive”.

With `COC(=O)c1ccnc(-c2cc(C(=O)NCCc3ccccc3)ccn2)c1` the Potency (C33A) was “inactive”, the Potency (CAOV3) was “inactive” and the Potency (CASKI) was “inactive”. The Potency (Es-2) was “inactive”, the Potency (HeLa) was “inactive” and the Potency (Hek293T) was “inactive”. The Potency (OV90) was “inactive”, the Potency (PA-1) was “inactive” and the Potency (SKOV3) was “inactive”. For the same molecule, the Potency (Tov-21-G) was “inactive” and the Potency (Tov112D) was “inactive”.

For `CC(C)=CCCC1(C)C=Cc2c(c(C)cc3c2[nH]c2ccccc23)O1` (stereo unspecified), the Potency (C33A) was “inactive”, the Potency (CAOV3) was “inactive” and the Potency (CASKI) was “inactive”. For the same molecule, the Potency (Es-2) was “inactive”, the Potency (HeLa) was “inactive” and the Potency (Hek293T) was “inactive”. For the same molecule, the Potency (JEG-3) was “inactive”, the Potency (SKOV3) was 8.91 µM (active) and the Potency (Tov-21-G) was “inactive”. The Potency (Tov112D) was “inactive”.
